In the supplement of paper PMC11001985:

Compound: C#CCNC(=O)CCSSCCC(=O)NCCc1ccc(C=O)c(C=O)c1
Assay: lysine labeling ratio R10:1 (500 µM / 50 µM probe), SILAC-ABPP in living cells; higher = lower intrinsic lysine reactivity toward the probe, active = 2 or less
Details: HeLa; probe concentrations 500 vs 50 µM
Outline: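 R, given per lysine, is the filtered median high-probe/low-probe MS1 peptide ratio, with the median then taken across forward and reverse replicates. Cells were living SILAC light and heavy HeLa cells in PBS at room temperature, labelled with 50 µM or 500 µM of an alkyne-tagged, disulfide-linked lysine probe. The ceiling applied is 20.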

Sequence of UniProt P07910 (P07910 whole entry): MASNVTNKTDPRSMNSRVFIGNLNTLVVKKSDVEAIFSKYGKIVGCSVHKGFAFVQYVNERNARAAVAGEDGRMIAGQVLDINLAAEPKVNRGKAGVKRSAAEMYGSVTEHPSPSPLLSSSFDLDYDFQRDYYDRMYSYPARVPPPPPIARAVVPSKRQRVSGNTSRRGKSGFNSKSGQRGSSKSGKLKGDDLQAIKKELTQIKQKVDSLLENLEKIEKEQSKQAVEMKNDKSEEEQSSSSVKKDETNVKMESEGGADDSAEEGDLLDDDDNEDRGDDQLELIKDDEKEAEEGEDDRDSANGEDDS
Sequence of UniProt P15151 (P15151 whole entry): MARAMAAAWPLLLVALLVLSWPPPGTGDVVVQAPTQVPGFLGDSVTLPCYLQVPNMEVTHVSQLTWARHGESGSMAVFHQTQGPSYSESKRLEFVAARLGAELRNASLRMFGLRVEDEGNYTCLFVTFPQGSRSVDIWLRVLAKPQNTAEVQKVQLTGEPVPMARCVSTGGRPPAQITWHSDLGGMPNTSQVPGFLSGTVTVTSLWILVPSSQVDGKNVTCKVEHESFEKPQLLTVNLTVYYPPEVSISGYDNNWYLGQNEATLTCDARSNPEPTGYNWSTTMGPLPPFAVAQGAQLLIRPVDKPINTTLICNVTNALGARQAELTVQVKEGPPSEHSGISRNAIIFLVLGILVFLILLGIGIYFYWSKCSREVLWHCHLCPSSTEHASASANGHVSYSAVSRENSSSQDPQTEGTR
Sequence of UniProt P35579 (P35579 whole entry): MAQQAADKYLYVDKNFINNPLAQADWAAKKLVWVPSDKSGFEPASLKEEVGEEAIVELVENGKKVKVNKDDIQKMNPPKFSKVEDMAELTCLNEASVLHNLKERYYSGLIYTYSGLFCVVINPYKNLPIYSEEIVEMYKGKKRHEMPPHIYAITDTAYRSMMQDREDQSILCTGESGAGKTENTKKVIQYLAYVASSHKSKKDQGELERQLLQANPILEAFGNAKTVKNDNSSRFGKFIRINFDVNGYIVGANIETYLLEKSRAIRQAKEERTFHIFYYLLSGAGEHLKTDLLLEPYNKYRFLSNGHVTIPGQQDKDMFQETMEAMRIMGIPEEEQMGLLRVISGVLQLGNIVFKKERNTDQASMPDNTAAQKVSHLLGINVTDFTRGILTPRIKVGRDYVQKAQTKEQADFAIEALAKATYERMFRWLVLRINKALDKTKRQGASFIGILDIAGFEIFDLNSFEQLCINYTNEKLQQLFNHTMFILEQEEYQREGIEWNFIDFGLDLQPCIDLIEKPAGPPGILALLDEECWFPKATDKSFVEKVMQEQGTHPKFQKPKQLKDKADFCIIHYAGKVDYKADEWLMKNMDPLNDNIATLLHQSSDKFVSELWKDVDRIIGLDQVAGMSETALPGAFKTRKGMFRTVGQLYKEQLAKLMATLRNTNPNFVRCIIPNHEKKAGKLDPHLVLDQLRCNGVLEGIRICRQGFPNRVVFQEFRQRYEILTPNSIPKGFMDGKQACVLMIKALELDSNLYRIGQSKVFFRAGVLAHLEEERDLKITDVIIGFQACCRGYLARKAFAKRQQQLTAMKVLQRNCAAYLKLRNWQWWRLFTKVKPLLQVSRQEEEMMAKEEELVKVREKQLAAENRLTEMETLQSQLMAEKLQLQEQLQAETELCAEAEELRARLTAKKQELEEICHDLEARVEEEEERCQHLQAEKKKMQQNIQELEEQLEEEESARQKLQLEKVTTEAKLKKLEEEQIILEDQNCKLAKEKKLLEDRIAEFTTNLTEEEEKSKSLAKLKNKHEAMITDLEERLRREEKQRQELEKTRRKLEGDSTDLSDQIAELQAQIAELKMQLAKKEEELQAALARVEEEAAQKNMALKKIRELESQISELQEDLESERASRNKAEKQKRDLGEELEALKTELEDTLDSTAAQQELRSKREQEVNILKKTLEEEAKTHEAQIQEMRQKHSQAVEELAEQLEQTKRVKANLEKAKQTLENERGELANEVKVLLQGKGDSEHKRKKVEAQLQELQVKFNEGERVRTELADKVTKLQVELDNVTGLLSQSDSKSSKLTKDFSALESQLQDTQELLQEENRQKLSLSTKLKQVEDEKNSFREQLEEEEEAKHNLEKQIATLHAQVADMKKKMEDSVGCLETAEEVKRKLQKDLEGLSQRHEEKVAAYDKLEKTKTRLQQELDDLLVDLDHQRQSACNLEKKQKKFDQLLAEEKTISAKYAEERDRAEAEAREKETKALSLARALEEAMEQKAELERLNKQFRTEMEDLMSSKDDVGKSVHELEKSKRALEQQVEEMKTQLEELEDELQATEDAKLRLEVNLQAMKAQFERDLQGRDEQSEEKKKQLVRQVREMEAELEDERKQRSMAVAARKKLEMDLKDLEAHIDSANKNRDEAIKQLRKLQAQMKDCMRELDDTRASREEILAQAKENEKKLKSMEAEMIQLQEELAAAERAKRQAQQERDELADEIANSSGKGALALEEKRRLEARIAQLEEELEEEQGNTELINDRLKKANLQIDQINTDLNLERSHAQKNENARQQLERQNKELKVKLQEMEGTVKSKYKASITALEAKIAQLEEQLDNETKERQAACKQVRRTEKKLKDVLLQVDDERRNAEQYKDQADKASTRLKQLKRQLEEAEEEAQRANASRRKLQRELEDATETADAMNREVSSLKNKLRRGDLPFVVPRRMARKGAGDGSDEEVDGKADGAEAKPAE
Sequence of UniProt P26639 (P26639 whole entry): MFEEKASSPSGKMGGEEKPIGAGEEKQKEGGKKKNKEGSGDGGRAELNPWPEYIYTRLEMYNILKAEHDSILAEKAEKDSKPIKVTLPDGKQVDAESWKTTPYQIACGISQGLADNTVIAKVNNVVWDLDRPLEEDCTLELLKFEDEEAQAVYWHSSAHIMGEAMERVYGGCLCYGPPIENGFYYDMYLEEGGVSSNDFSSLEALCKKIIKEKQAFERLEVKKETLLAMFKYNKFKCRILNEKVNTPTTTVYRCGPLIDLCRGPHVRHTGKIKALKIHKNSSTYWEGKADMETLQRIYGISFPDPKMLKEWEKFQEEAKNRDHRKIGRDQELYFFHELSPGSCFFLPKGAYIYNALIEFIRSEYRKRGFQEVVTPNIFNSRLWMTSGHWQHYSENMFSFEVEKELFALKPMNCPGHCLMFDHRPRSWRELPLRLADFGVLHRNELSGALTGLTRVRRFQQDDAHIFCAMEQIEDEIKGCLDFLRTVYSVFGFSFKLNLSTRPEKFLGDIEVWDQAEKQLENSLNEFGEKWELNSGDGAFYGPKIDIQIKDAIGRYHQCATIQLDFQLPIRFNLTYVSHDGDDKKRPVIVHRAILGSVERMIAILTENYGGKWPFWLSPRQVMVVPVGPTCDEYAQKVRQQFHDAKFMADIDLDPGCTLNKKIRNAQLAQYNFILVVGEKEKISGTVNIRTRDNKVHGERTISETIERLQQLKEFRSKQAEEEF
Sequence of UniProt Q9BUQ8 (Q9BUQ8 whole entry): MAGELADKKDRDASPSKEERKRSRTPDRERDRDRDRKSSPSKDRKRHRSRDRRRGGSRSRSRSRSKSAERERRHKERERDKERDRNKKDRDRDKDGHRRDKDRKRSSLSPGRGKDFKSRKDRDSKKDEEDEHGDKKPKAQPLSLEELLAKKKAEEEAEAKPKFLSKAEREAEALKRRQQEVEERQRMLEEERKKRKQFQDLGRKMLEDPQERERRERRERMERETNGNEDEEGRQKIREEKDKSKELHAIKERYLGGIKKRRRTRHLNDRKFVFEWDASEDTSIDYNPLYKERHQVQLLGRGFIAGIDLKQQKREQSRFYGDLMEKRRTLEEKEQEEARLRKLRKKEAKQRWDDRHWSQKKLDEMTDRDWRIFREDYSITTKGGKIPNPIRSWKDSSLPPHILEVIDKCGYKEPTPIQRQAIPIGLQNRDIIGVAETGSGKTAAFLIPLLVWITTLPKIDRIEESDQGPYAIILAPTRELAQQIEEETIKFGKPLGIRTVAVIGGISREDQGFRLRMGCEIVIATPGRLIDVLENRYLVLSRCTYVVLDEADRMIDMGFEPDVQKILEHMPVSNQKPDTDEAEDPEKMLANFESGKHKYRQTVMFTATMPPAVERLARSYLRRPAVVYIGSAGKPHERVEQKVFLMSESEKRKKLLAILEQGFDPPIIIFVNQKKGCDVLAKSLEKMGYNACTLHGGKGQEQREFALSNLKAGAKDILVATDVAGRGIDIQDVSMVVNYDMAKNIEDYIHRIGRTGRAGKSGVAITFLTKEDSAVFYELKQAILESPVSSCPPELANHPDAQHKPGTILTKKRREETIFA
Sequence of UniProt Q06830 (Q06830 whole entry): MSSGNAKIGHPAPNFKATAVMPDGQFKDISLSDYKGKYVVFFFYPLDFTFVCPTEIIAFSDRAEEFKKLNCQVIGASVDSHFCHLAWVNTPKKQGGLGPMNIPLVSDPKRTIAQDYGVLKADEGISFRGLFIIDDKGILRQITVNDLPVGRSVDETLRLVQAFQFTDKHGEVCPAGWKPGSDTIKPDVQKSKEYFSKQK
Sequence of UniProt P00558 (P00558 whole entry): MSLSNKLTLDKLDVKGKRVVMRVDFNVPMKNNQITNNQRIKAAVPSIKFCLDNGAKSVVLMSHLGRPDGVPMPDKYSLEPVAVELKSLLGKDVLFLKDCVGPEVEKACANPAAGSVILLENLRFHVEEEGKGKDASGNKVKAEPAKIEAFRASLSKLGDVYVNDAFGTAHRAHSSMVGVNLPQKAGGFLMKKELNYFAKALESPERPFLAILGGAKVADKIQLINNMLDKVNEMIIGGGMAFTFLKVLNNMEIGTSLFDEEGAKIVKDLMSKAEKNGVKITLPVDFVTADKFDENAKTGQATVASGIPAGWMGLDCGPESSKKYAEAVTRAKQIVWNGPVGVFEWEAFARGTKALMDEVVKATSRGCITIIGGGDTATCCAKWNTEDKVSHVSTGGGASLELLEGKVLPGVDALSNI
Sequence of UniProt Q9BV40 (Q9BV40 whole entry): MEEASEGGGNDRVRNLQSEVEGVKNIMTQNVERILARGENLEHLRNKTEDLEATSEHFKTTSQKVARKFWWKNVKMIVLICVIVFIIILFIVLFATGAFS

| Target | lysine labeling ratio R10:1 |
| --- | --- |
| PVR (lysine site: K144) (UniProt P15151) | 4.25 (inactive) |
| HNRNPC (lysine site: K176) (UniProt P07910) | 3.1 (inactive) |
| LMO7 (lysine site: K1455) (UniProt Q8WWI1) | 1.37 (active) |
| TNFRSF1A (lysine site: K107) (UniProt P19438) | 1.07 (active) |
| CACNA2D1 (lysine site: K1048) (UniProt P54289) | 6.59 (inactive) |
| UniProt P54851 (lysine site: K126) | 3.69 (inactive) |
| PA2G4 (lysine site: K288) (UniProt Q9UQ80) | 0.997 (active) |
| RPS3 (lysine site: K108) (UniProt P23396) | 4.95 (inactive) |
| KRT18 (lysine site: K111) (UniProt P05783) | 14.4 (inactive) |
| DDX23 (lysine site: K204) (UniProt Q9BUQ8) | 0.85 (active) |
| HSPA4 (lysine site: K686) (UniProt P34932) | 8.32 (inactive) |
| PDCD6IP (lysine site: K374) (UniProt Q8WUM4) | 5.72 (inactive) |
| PRDX1 (lysine site: K197) (UniProt Q06830) | 2.6 (inactive) |
| THRAP3 (lysine site: K346) (UniProt Q9Y2W1) | 2.43 (inactive) |
| UniProt Q12884 (lysine site: K591) | 1.95 (active) |
| RPS19 (lysine site: K43) (UniProt P39019) | 0.56 (active) |
| TFRC (lysine site: K128) (UniProt P02786) | 6.74 (inactive) |
| RDX (lysine site: K363) (UniProt P35241) | 1.44 (active) |
| AKR1B1 (lysine site: K263) (UniProt P15121) | 8.32 (inactive) |
| RPS19 (lysine site: K77) (UniProt P39019) | 2.89 (inactive) |

| Target | lysine labeling ratio R10:1 |
| --- | --- |
| EPRS (lysine site: K360) (UniProt P07814) | 1.77 (active) |
| UniProt P26639 (lysine site: K319) | 2.46 (inactive) |
| ITGA1 (lysine site: K292) (UniProt P56199) | 2.63 (inactive) |
| DNASE1L1 (lysine site: K107) (UniProt P49184) | 1.25 (active) |
| HSP90B1 (lysine site: K633) (UniProt P14625) | 3.03 (inactive) |
| KIAA1549 (lysine site: K1195) (UniProt Q9HCM3) | 2.77 (inactive) |
| UniProt Q16513 (lysine site: K690) | 2.89 (inactive) |
| MYH9 (lysine site: K1459) (UniProt P35579) | 1.3 (active) |
| ITGA4 (lysine site: K526) (UniProt P13612) | 1.76 (active) |
| VAMP8 (lysine site: K64) (UniProt Q9BV40) | 2.52 (inactive) |
| DBN1 (lysine site: K248) (UniProt Q16643) | 0.855 (active) |
| ROBO1 (lysine site: K214) (UniProt Q9Y6N7) | 4.58 (inactive) |
| TLN1 (lysine site: K149) (UniProt Q9Y490) | 1.5 (active) |
| RPL4 (lysine site: K259) (UniProt P36578) | 1.88 (active) |
| FLNB (lysine site: K960) (UniProt O75369) | 1.54 (active) |
| CTTN (lysine site: K87) (UniProt Q14247) | 2.06 (inactive) |
| UniProt Q99623 (lysine site: K262) | 3.03 (inactive) |
| SLC25A1 (lysine site: K160) (UniProt P53007) | 2.79 (inactive) |
| EHD2 (lysine site: K491) (UniProt Q9NZN4) | 1.25 (active) |
| PGK1 (lysine site: K323) (UniProt P00558) | 5.55 (inactive) |
